Bioassay records from PubChem BioAssay.
TROY signal inh: inhibitors of TROY-dependent NF-kB signaling; Q293 LMP1-TROYcd NF-kB luciferase reporter, 4 h; inhibition, % at 10 µM; 0.98% of 360,000 active; AID 1347056;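 active = compounds whose plate-normalised and pattern-corrected inhibition of the luciferase reporter signal at the single screening dose is 50% or more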
HIF-2a inh: blocks HIF-2a reporter activity; 786-0 RCC cells HIF-2a reporter, luciferase luminescence, overnight; inhibition, % at 18.8 µM; 0.72% of 360,000 active;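 active = inhibition of the luminescence signal of 40% or more relative to plate controls, in a single-dose primary screen at 18.75 µM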
CF NFkB inh: inhibitors of cystic fibrosis induced NF-kB; KKLEB NF-kB-GFP reporter, PAF-induced, GFP fluorescence overnight; inhibition, % at 5 µM; 0.86% of 360,000 active; AID 588850;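 active = at least 50% inhibition at 5 µM, scaled per plate between neutral and stimulator controls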;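 also: PAF is a Pseudomonas aeruginosa culture filtrate used as stimulus; plate controls were PAF-stimulated DMSO wells for no effect and unstimulated DMSO wells for full effect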
KKLEB cytotox: counter-screen for CF NF-kB inhibitors: cytotoxicity; activity change (cytotoxicity), % at 5 µM; KKLEB CF airway cells viability, ATPlite luminescence, overnight; active compounds read low; cells stimulated with P. aeruginosa culture filtrate; 0.36% of 360,000 active;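 active = corrected activity change at or below -50% at 5 µM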
TWEAK-Fn14 inh: blocks TWEAK-Fn14 interaction in a reporter cell assay | 2% of 360,000 active | AID 1159606 | TWEAK-stimulated Fn14 reporter cells, luciferase luminescence, 8 h | inhibition, % at 10 µM; in the data active = inhibition above about 50%
Peg3 prom inh: reduces Peg3 promoter-driven luciferase expression in HeLa; 1.7% of 360,000 active; inhibition, % at 20 µM; HeLa PEG-Prom luciferase reporter, luminescence, overnight;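 active = inhibition of at least 50% at 20 µM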
* hit, by the source's call. In the library only some 4% were active in any assay of this set; here they are far more common.

What do the screens show for `COCc1c(C(=O)N/N=C(/C)c2ccc(OCc3ccccc3)cc2)nnn1-c1nonc1N`?
TROY signal inh: -26.3; HIF-2a inh: -214.7; CF NFkB inh: -2.8; KKLEB cytotox: -2.5; TWEAK-Fn14 inh: -45.0; Peg3 prom inh: -200.9

How did Cc1cc(Br)ccc1N=C1NC(=O)CS1 do in these assays?
TROY signal inh: 13.4; HIF-2a inh: 10.4; CF NFkB inh: -6.0; KKLEB cytotox: 10.9; TWEAK-Fn14 inh: 4.9; Peg3 prom inh: -0.2

What do the screens show for `CC(NC(=O)c1ccco1)C(=O)N1CCN(C(c2ccccc2)c2ccccc2)CC1` (configuration not stated)?
TROY signal inh: -4.8; HIF-2a inh: 8.2; CF NFkB inh: 9.2; KKLEB cytotox: -9.3; TWEAK-Fn14 inh: -14.5; Peg3 prom inh: 10.5

Results for CSc1ccc(/C=C/C(=O)Nc2ccccc2)cc1 ?
TROY signal inh: 42.2; HIF-2a inh: -114.4; CF NFkB inh: -3.9; KKLEB cytotox: -24.2; TWEAK-Fn14 inh: 72.3*; Peg3 prom inh: -128.4

Results for CCN(CC(=O)Nc1ccccc1OC)C(=O)c1ccc(NS(=O)(=O)c2ccc(C(C)=O)cc2)cc1 ?
TROY signal inh: 7.1; HIF-2a inh: 7.3; CF NFkB inh: 3.1; KKLEB cytotox: -1.6; TWEAK-Fn14 inh: 6.9; Peg3 prom inh: 20.2

Results for N=c1n(CC(=O)c2ccc([N+](=O)[O-])cc2)c2ccccc2n1Cc1ccccc1Cl ?
TROY signal inh: 8.6; HIF-2a inh: 9.3; CF NFkB inh: 5.2; KKLEB cytotox: -8.8; TWEAK-Fn14 inh: 33.3; Peg3 prom inh: 85.0*

How did COc1cccc(NC(=O)Nc2nnc(-c3ccccc3SCc3ccccc3)s2)c1 do in these assays?
TROY signal inh: -2.3; HIF-2a inh: -4.4; CF NFkB inh: 6.3; KKLEB cytotox: -15.3; TWEAK-Fn14 inh: -8.1; Peg3 prom inh: 4.2

Results for CCN1CCN(S(=O)(=O)c2ccc(Cl)c(C(=O)N(C)Cc3cccs3)c2)CC1 ?
TROY signal inh: -6.1; HIF-2a inh: 8.0; CF NFkB inh: 7.4; KKLEB cytotox: -51.8*; TWEAK-Fn14 inh: 10.1; Peg3 prom inh: 3.0

Results for COc1cc(/C=C2\SC(=O)N(c3cccc(Cl)c3)C2=O)cc([N+](=O)[O-])c1O ?
TROY signal inh: 16.6; HIF-2a inh: -43.5; CF NFkB inh: 16.8; KKLEB cytotox: 3.2; TWEAK-Fn14 inh: 32.8; Peg3 prom inh: 15.6

Results for O=C(Nc1ccccc1)C1=C[C@@H](C2CCCCC2)C[C@@H](OCc2ccc(CO)cc2)O1 ?
TROY signal inh: 73.0*; HIF-2a inh: -84.3; CF NFkB inh: 23.7; KKLEB cytotox: -2.4; TWEAK-Fn14 inh: 57.3*; Peg3 prom inh: -29.2

What do the screens show for `O=C(CS(=O)c1ccc(F)cc1)N1CCOCC1` (configuration not stated)?
TROY signal inh: -3.7; HIF-2a inh: 13.2; CF NFkB inh: 0.2; KKLEB cytotox: -7.9; TWEAK-Fn14 inh: 6.2; Peg3 prom inh: 5.6

Results for COc1ccc(C(=O)/C(C#N)=N/Nc2cccc([N+](=O)[O-])c2)cc1 ?
TROY signal inh: 59.3*; HIF-2a inh: -66.9; CF NFkB inh: 54.1*; KKLEB cytotox: -47.2; TWEAK-Fn14 inh: 60.0*; Peg3 prom inh: 29.0

What do the screens show for `CC(=NNC(=S)N1CCN(c2ccccn2)CC1)c1nccs1`?
TROY signal inh: 12.8; HIF-2a inh: -129.4; CF NFkB inh: 65.5*; KKLEB cytotox: 5.8; TWEAK-Fn14 inh: 104.3*; Peg3 prom inh: 24.2

Results for COc1ccc([C@H]2CC(=O)C[C@@H](CCn3cc(-c4ccccn4)nn3)O2)cc1 ?
TROY signal inh: 3.8; HIF-2a inh: 1.5; TWEAK-Fn14 inh: -2.1

Results for Cc1ccc(OCC(=O)NC(=S)Nc2ccccn2)c(Br)c1 ?
TROY signal inh: 79.4*; HIF-2a inh: 21.9; CF NFkB inh: -23.1; KKLEB cytotox: -17.3; TWEAK-Fn14 inh: 91.4*; Peg3 prom inh: 17.0

How did COC1=C(Nc2ccccc2)C(=O)c2ccccc2C1=O do in these assays?
TROY signal inh: -3.2; HIF-2a inh: -51.1; CF NFkB inh: 50.3*; KKLEB cytotox: -6.6; TWEAK-Fn14 inh: 16.3; Peg3 prom inh: -44.0

Results for NC(CO)c1csc(Nc2ccc(C(F)(F)F)cn2)n1 (configuration not stated) ?
TROY signal inh: -7.7; HIF-2a inh: -24.7; CF NFkB inh: 7.2; KKLEB cytotox: 4.6; TWEAK-Fn14 inh: -10.1; Peg3 prom inh: -18.0
